TDP1 block – inhibitors of human tyrosyl-DNA phosphodiesterase TDP1. Q9NUW8. recombinant TDP1, AlphaScreen DNA substrate cleavage. Potency, µM (top dose mostly 130 µM), inactives show top-dose activity change, negative = inhibition, hits mostly inhibitors. actives 0.28% (n = 350,000). AID 485290; further: nearly all actives have a fitted effect of over 40% in size
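Compounds were preincubated with Tdp1 (1 nM final) for 15 min at room temperature before substrate (15 nM final) started a 5 min reaction; beads (10 ug/ml final) were then added for 10 min before AlphaScreen detection.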
RORg inh – blocks mouse ROR gamma transcriptional activity | Potency, µM (top dose mostly 53.6 µM), without a hit: at the highest dose activity change, negative = inhibition, usual class: inhibitors | actives 5.4% (n = 310,000) | Drosophila S2 Gal4-RORgamma UAS-luciferase reporter, 20 h | P51450 | AID 2551; further: nearly all actives have a fitted effect of over 60% in size
Target sequence (P51450 whole entry, looked up, the tested form may be a part): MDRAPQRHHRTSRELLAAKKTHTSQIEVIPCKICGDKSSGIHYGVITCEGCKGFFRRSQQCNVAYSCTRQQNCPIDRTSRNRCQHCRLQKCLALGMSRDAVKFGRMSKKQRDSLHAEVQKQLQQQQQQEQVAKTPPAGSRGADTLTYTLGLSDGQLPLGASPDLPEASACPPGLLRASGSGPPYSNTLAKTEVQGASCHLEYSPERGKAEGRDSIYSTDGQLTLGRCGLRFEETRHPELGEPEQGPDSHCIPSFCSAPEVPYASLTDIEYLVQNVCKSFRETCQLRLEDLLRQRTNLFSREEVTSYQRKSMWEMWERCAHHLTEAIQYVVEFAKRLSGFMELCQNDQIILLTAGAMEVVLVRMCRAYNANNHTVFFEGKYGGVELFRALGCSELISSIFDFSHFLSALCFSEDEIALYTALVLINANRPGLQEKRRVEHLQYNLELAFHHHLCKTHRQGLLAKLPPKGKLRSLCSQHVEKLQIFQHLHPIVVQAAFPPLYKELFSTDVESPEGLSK
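A Gal4/UAS one-hybrid system in insect cells: metallothionein-promoter Gal4–ROR gamma fusion plus Photinus luciferase reporter. Copper sulfate 700 uM final, 20 hr ambient incubation, luminescent detection after 10 min with reagent.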
DT40 TDP1 no CPT – qHTS for Inhibitors of human tyrosyl-DNA phosphodiesterase 1 (TDP1): qHTS in cells in absence of CPT. Potency, µM (titrated, usually from 46.2 µM), inactives show top-dose activity change, negative = growth inhibition, actives largely listed as inhibitors. actives 15% (n = 420,000). DT40 Tdp1-/- hTDP1 cells, no CPT, ATP luminescence, 48 h; further: nearly all actives have a fitted effect of over 55% in size
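DT40 Tdp1-/-;hTDP1 cells, no CPT (DMSO vehicle only), 400 cells/well; compounds pin-transferred; ≥48 hr, 37 °C; CellTiter-Glo 30 min RT dark, luminescence read.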
Gal4-VP16 FLuc – counter-screen for ROR gamma inhibitors: Gal4-VP16 reporter | actives 3.5% (n = 310,000) | Drosophila S2 Gal4-VP16 UAS-luciferase, luminescence, 20 h | Potency, µM (series often up to 53.6 µM), for inactives: at the top dose activity, negative = inhibition, hits mostly inhibitors;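 further: Gal4-VP16 expression switched on by copper sulfate through the metallothionein promoter; nearly all actives have a fitted effect of over 50% in size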
DT40 TDP1 CPT – growth inhibition of DT40 Tdp1-/-;hTDP1 cells with camptothecin (screen for TDP1 inhibitors); chicken DT40 Tdp1-/-;hTDP1 cells + 20 nM CPT, ATP luminescence, 48 h; Potency, µM (top dose mostly 46.2 µM), without a hit: at the highest dose activity change, negative = growth inhibition, actives largely listed as inhibitors; actives 12% (n = 420,000); further: nearly all actives have a fitted effect of over 55% in size
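Chicken DT40 Tdp1-/- cells stably complemented with human TDP1 were seeded at 400 cells/well in medium containing 20 nM camptothecin, exposed to pin-transferred compounds, and grown at 37 °C for at least 48 hr. Viability was read as ATP luminescence.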
Active calls of the source: *; ? = inconclusive; / = no result given; ! = not confirmed by another sample; [ ] = dose if it differs, or a comment. In the library only some 19% were active in any assay of this set; here they are far more common. The call rests on the fitted dose curve; in most records, active means well fitted curve in the direction sought with a large enough effect; inconclusive means small, poorly fitted or top-dose-only effect, or another doubt; inactive means no such curve, though single readings can be large; an effect the other way counts as inactive or inconclusive. On the % scale 0 is the no-effect control and ±100 the full control effect; potency means the concentration at half of the fitted maximal effect.

SMILES	TDP1 block	RORg inh	DT40 TDP1 no CPT	Gal4-VP16 FLuc	DT40 TDP1 CPT
Cc1[nH]c(C(=O)O)c(C#N)c1C(=O)c1ccccc1	/	2.2%	6.4%	-2.1%	-1.5%
CC(=O)N1c2ccc(S(=O)(=O)NCC3CCC(C(=O)Nc4ccc(F)cc4)CC3)cc2CC1C (stereo not given)	-13.3%	/	16.4µM*	/	16.4µM*
CCOc1cccc(/C=N/NC(=S)Nc2ccccc2[N+](=O)[O-])c1O	7.4%	5.01µM*	8.2µM*	11.2µM*	9.2µM*
O=C(CNc1n[nH]c(=O)[nH]c1=O)N/N=C/c1cccnc1	1.9%	-45.0%	0.6%	0.9%	-22.7%
COC(=O)c1ccc(C(=O)OC)c(NC(=O)CN2CCN(c3ccccc3OC)CC2)c1	2.1%	-7.0%	25.9µM*	1.8%	?
CC(=O)N1CCN(C(=O)CCNS(=O)(=O)c2ccccc2)CC1	0.3%	/	1.7%	/	3.3%
COc1cc2ccnc(C=O)c2cc1OC	/	/	2.59µM*	/	4.61µM*
COc1cc(OC)c(NC(=O)CCNC(=O)Cn2cnc3ccccc3c2=O)cc1Cl	3.9%	2.7%	?	1.2%	18.4µM*
CC(C)c1cccc(NC(=O)COC(=O)c2ccccc2OCc2cccc(Br)c2)c1	/	/	15.8µM*	/	?
COc1ccc(OC)c(CC(=O)N2CCc3cc(OC)c(OC)cc3C2)c1	/	0.0%	?	-2.6%	0.13µM*
CCN(CC)C(=O)Cn1cc(C(=O)C(=O)N2CCc3ccccc32)c2ccccc21	4.6%	26.4%	?	-3.5%	?
CCOc1cccc(C(c2c(C)n(C)n(-c3ccccc3)c2=O)c2c(C)n(C)n(-c3ccccc3)c2=O)c1OC	/	12.8%	-9.2%	2.1%	-4.3%
O=c1[nH]c(CN2CCN(S(=O)(=O)c3ccc4ccccc4c3)CC2)nc2ccccc12	4.7%	10.0%	-2.6%	6.9%	-11.4%
Cc1cc(C)cc(S(=O)(=O)c2cn(C)c3cc(N4CCCC4)c(F)cc3c2=O)c1	3.7%	/	4.9%	/	-3.3%
CCC(C)(C)C1CCC2(CC1)NC(=O)N(CC(=O)NC(C)CCc1ccccc1)C2=O (stereo not given)	-7.3%	/	11.6µM*	/	?
Cc1cc(C)cc(C(O)c2ncc(-c3ccc(C(F)(F)F)cc3)[nH]2)c1 (stereo not given)	/	/	16.4µM*	/	?
Cc1ccc(NC(=O)c2cc(C)nn2-c2ccccc2)cc1	1.2%	20.0%	?	7.3%	?
Cc1ccc(S(=O)(=O)C2(C(=O)N3CCCC(C)C3)CC2)cc1 (stereo not given)	5.9%	6.1%	-25.1%	-5.5%	?
COC(=O)c1c(-c2cccs2)csc1NC(=O)COc1ccc(C(C)(C)C)cc1	?	/	20.6µM*	/	14.6µM*
OC(c1ccc(F)cc1)c1ncc(-c2ccccc2Cl)[nH]1 (stereo not given)	/	/	-24.2%	/	?
Cc1ccc(C(=O)CSC2=C(C#N)C(c3ccco3)C3=C(CC(C)(C)CC3=O)N2)cc1 (stereo not given)	3.6%	0.2%	10.3µM*	-5.0%	13µM*
Cc1ccc(C2=NN(CC(=O)NCc3cccs3)C(=O)CC2)cc1	4.7%	13.8%	-19.2%	-5.0%	-0.5%
CCNc1nc(NC(C)C)nc(OCCOC(=O)Nc2ccccc2)n1	2.4%	?	?	7.2%	?
COc1ccc(/C=N/N2C(C)CCCC2C)cc1O (stereo not given)	/	8.6%	7.0%	-7.4%	8.5%
Cc1ccc(NC(=O)c2ccc3c(c2)NC(=O)CS3)nc1	-7.0%[0.505 µM]	/	-29.4%	/	-0.5%
SMILES	TDP1 block	RORg inh	DT40 TDP1 no CPT	Gal4-VP16 FLuc	DT40 TDP1 CPT
COc1ccc(C(=O)c2coc3c2C(=O)C(=O)c2ccccc2-3)cc1	10.7%	11.2µM*	4.61µM*	?	2.59µM*
CCCCCC(=O)Nc1cc(S(=O)(=O)N2CCOCC2)ccc1N1CCCCC1	0.7%	/	20.6µM*	/	?
CCOc1ccc(-c2c(C(=O)N/N=C(\C)c3ccccc3OC)nnn2-c2nonc2N)cc1	-0.3%	5.62µM*	-4.4%	-7.4%	-9.8%
CN1CCN(CCNC(=O)Nc2ccccc2C(F)(F)F)CC1	-4.1%	-11.4%	2.0%	-1.5%	6.3%
CN(C)/C=N/C1=C(C#N)C(c2cccs2)c2ccc3ccccc3c2O1 (stereo not given)	5.4%	12.5%	4.11µM*	23.9%	4.11µM*
Cc1cccc(NCc2ccc(O)c3ncccc23)c1C	7.7%	7.94µM*	14.6µM*	?	?
CCOC(=O)c1sc2nc(CSc3ccccc3)nc(NCCN(C)C)c2c1C	7.5%	-20.6%	?	-0.7%	16.4µM*
CCc1cccc(N2C(=O)N(CC(=O)NCc3cccc(OC)c3OC)c3ccccc3S2(=O)=O)c1	4.4%	/	?	/	13µM*
CC(=O)c1ccc(S(=O)(=O)N2CCc3ccccc3C2)cc1	/	-37.3%[1.91 µM]	?	-7.8%	0.2%
O=C1CC(N2CCN(c3ccccc3O)CC2)C(=O)N1Cc1ccccc1 (stereo not given)	5.8%	-0.9%	?	-0.6%	-18.0%
COc1ccc(S(=O)(=O)N2CCC(C(=O)NCCc3ccc4c(c3)OCO4)CC2)cc1	4.2%	27.6%	-9.7%	5.5%	-25.2%
CC1CC(C)CN(C(=O)C2CCC(CNS(=O)(=O)c3ccccc3)CC2)C1 (stereo not given)	/	1.4%	29.1µM*	-11.2%	?
COc1cc(C2NC(=O)C(C#N)=C(S)N2c2ccccc2)ccc1OC(C)C (stereo not given)	0.0%	10µM*	?	?	?
CC(C)Cc1ccc(CN2CCCC(NC(=O)CCN3CCCCC3=O)C2)cc1 (stereo not given)	5.7%	7.0%	?	12.8%	?
CC(C)OC1(c2ccccc2)OC(=O)c2ccccc21 (stereo not given)	-2.5%	4.1%	6.5%	4.5%	-20.9%
COc1cccc(CNC(=O)CCc2nnc3n(CC(C)C)c(=O)c4ccccc4n23)c1	1.0%	/	-10.3%	/	19.4%
CS(=O)(=O)c1ccc2nc(NC(=O)c3cccs3)sc2c1	6.2%	14.1µM*	?	8.91µM*	11.6µM*
COc1ccc(-c2csc(C(C)(O)c3cccc(OC)c3)n2)cc1 (stereo not given)	/	/	?	/	16.4µM*
Cc1nn(-c2ccccc2)c(N)c1N=O	/	-40.6%	6.3%	-0.1%	2.5%
COC(=O)[C@@]1(Cc2ccccc2)[C@H]2C(=O)N(Cc3ccccc3)C(=O)[C@H]2[C@H]2CN(C)C(=NCc3ccccc3)N21	/	/	-1.2%	/	-2.2%
Cc1ccc(NC(=S)N2CCC(NC(=O)c3cccc(F)c3)CC2)cc1	-1.4%	-2.2%	-17.7%	-1.1%	9.7%
Cc1ccc(C(=O)c2oc3ccccc3c2NC(=O)Cc2coc3ccc(C)cc23)cc1	7.4%	/	?	/	?
O=C(c1ccco1)N1CCN(CC(O)Cn2c3ccccc3c3ccccc32)CC1 (stereo not given)	9.5%	7.4%	?	-7.8%	18.4µM*
CN(CCCNC(=O)Cn1cc2c(n1)CCCC2)C1CCCCC1	5.2%	-16.2%	-15.2%	2.3%	3.8%
COc1ccc(/C=C/c2ccc3ccccc3n2)c(OC)c1	/	/	11.2µM*	/	15.8µM*

Screening results as filed in PubChem BioAssay.
